In ChEMBL document CHEMBL1961873, “Compounds: GSK PKIS; Assays: Nanosyn kinase panel” (2012):
Values joined by “and” are separate entries in the source; they are usually repeats but may differ in a detail not shown here. Equal values may be shown once.

How the values were obtained:
[1] = test system: Epidermal growth factor receptor (Homo sapiens), P00533 [T790M]; settings: at 1 µM
[2] = test system: Epidermal growth factor receptor (Homo sapiens), P00533 [L858R,T790M]; settings: at 0.1 µM
[3] = test system: Epidermal growth factor receptor (Homo sapiens), P00533 [L858R,T790M]; settings: at 1 µM
[4] = biological target: Ephrin type-A receptor 2 (Homo sapiens) (UniProt P29317); settings: at 0.1 µM
[5] = biological target: Ephrin type-A receptor 2 (Homo sapiens) (UniProt P29317); settings: at 1 µM
[6] = biological target: T1, Ephrin type-A receptor 3 (Homo sapiens) (UniProt P29320); settings: at 0.1 µM
T1 sequence (whole entry): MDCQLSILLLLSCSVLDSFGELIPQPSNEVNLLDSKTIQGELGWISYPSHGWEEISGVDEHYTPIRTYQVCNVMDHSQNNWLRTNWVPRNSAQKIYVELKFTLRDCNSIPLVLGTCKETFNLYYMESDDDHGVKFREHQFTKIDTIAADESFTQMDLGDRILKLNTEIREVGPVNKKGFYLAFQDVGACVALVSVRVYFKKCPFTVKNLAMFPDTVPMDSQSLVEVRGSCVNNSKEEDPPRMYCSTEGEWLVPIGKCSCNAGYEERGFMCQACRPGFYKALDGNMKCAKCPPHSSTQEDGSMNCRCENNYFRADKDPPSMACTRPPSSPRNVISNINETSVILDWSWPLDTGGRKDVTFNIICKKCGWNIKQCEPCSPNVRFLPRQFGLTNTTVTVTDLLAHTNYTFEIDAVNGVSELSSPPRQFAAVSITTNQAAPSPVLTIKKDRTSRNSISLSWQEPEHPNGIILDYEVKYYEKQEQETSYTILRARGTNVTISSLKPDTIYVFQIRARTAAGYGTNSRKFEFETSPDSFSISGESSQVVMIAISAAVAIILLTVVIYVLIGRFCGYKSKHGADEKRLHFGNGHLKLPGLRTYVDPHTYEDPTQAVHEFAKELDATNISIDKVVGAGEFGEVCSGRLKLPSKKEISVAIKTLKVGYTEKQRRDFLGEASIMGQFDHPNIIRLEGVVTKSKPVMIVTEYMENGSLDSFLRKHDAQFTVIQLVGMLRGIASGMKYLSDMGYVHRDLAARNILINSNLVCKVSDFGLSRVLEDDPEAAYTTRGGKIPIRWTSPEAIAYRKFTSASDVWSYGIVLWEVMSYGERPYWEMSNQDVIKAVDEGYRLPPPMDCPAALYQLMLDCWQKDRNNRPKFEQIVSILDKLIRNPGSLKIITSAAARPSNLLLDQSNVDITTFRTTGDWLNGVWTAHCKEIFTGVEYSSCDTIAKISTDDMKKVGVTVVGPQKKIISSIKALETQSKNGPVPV

[7] = biological target: T1, Ephrin type-A receptor 3 (Homo sapiens); settings: at 1 µM
[8] = biological target: Ephrin type-A receptor 4 (Homo sapiens) (UniProt P54764); settings: at 0.1 µM
[9] = biological target: Ephrin type-A receptor 4 (Homo sapiens) (UniProt P54764); settings: at 1 µM
[10] = biological target: T2, Ephrin type-B receptor 2 (Homo sapiens) (UniProt P29323); settings: at 0.1 µM
T2 sequence (whole entry): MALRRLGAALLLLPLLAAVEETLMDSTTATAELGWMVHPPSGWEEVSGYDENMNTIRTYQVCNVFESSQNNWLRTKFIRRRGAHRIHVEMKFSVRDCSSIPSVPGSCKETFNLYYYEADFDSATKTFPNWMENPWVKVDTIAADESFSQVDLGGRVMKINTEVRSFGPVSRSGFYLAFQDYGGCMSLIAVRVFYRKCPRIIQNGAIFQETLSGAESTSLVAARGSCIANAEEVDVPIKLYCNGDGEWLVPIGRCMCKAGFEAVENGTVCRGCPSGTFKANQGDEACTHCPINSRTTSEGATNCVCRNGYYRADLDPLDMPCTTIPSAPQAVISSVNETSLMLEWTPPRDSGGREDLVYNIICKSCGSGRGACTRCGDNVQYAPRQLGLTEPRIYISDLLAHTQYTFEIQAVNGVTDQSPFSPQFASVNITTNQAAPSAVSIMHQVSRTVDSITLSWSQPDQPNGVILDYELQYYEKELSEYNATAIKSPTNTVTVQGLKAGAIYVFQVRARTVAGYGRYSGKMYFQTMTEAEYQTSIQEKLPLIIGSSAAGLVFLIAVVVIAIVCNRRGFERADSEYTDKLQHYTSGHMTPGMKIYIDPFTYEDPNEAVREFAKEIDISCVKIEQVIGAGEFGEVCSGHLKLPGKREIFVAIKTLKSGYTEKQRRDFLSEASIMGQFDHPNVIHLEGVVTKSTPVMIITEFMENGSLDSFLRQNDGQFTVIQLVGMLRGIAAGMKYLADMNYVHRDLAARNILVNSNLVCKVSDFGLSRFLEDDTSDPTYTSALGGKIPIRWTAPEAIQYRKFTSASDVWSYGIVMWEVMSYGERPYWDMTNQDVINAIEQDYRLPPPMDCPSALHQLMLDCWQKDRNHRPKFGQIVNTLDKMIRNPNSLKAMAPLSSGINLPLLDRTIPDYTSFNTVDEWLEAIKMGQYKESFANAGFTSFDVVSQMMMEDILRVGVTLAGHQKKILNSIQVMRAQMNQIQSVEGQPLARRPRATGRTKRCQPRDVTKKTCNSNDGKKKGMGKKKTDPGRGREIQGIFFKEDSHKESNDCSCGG

[11] = biological target: T2, Ephrin type-B receptor 2 (Homo sapiens); settings: at 1 µM
[12] = biological target: T3, Ephrin type-B receptor 3 (Homo sapiens) (UniProt P54753); settings: at 0.1 µM
T3 sequence (whole entry): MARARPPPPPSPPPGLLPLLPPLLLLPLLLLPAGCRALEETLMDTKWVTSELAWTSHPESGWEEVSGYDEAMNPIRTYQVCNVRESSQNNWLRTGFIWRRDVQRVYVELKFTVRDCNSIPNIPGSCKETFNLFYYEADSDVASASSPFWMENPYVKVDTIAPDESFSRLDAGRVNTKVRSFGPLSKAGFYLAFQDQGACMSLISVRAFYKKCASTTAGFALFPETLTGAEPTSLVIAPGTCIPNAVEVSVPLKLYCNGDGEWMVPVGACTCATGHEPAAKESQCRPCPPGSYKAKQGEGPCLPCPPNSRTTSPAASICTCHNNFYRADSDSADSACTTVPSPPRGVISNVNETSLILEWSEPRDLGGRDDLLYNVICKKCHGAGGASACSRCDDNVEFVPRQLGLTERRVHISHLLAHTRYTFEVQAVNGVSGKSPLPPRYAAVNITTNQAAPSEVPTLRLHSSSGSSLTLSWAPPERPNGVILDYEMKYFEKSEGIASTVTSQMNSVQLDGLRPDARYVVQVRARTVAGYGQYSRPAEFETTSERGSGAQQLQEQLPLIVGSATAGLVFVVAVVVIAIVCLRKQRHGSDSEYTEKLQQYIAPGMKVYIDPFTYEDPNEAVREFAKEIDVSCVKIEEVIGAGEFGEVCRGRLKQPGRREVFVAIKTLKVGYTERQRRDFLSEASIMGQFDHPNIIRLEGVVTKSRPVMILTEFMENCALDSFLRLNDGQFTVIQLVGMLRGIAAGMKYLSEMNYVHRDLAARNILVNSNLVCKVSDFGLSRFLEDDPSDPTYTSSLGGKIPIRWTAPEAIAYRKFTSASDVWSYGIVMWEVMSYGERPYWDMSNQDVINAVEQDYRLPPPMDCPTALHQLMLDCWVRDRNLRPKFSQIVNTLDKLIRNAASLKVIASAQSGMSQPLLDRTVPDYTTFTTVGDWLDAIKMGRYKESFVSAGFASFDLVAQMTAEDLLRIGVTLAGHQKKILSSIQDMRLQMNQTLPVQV

[13] = biological target: T3, Ephrin type-B receptor 3 (Homo sapiens); settings: at 1 µM
[14] = biological target: T4, Ephrin type-B receptor 4 (Homo sapiens) (UniProt P54760); settings: at 0.1 µM
T4 sequence (whole entry): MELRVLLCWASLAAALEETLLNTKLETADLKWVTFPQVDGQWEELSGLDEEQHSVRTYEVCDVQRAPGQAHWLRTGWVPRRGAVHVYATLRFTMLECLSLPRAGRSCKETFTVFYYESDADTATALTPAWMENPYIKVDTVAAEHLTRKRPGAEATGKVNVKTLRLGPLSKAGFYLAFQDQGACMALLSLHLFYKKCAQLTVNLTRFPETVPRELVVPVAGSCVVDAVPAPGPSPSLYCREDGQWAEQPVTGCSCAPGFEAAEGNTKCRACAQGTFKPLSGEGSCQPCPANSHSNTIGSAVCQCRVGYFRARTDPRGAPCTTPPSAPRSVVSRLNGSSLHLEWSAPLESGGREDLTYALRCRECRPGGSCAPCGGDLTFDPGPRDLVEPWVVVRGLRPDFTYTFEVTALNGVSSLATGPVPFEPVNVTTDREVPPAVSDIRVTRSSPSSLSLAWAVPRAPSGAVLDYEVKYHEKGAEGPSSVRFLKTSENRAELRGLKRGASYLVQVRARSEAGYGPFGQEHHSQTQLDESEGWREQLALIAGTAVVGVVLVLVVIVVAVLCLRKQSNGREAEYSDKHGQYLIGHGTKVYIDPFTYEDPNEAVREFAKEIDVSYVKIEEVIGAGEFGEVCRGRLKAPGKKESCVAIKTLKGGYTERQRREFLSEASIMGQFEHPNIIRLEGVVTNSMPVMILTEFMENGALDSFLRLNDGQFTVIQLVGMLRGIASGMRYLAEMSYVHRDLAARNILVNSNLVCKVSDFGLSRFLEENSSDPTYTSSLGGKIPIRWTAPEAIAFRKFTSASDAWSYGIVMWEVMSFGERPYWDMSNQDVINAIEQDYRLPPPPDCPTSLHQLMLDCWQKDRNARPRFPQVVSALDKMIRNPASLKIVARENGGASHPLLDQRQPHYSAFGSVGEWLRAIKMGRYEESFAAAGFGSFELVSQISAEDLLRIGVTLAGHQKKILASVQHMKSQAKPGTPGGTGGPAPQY

[15] = biological target: T4, Ephrin type-B receptor 4 (Homo sapiens); settings: at 1 µM
[16] = biological target: Receptor tyrosine-protein kinase erbB-2 (Homo sapiens) (UniProt P04626); settings: at 0.1 µM
[17] = biological target: Receptor tyrosine-protein kinase erbB-2 (Homo sapiens) (UniProt P04626); settings: at 1 µM
[18] = biological target: Receptor tyrosine-protein kinase erbB-4 (Homo sapiens) (UniProt Q15303); settings: at 0.1 µM
[19] = biological target: Receptor tyrosine-protein kinase erbB-4 (Homo sapiens) (UniProt Q15303); settings: at 1 µM
[20] = biological target: Tyrosine-protein kinase Fer (Homo sapiens) (UniProt P16591); settings: at 0.1 µM;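 further: reported figures are averaged percent inhibition of FER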

Ephrin type-A receptor 4 (Homo sapiens), sequence (P54764 whole entry): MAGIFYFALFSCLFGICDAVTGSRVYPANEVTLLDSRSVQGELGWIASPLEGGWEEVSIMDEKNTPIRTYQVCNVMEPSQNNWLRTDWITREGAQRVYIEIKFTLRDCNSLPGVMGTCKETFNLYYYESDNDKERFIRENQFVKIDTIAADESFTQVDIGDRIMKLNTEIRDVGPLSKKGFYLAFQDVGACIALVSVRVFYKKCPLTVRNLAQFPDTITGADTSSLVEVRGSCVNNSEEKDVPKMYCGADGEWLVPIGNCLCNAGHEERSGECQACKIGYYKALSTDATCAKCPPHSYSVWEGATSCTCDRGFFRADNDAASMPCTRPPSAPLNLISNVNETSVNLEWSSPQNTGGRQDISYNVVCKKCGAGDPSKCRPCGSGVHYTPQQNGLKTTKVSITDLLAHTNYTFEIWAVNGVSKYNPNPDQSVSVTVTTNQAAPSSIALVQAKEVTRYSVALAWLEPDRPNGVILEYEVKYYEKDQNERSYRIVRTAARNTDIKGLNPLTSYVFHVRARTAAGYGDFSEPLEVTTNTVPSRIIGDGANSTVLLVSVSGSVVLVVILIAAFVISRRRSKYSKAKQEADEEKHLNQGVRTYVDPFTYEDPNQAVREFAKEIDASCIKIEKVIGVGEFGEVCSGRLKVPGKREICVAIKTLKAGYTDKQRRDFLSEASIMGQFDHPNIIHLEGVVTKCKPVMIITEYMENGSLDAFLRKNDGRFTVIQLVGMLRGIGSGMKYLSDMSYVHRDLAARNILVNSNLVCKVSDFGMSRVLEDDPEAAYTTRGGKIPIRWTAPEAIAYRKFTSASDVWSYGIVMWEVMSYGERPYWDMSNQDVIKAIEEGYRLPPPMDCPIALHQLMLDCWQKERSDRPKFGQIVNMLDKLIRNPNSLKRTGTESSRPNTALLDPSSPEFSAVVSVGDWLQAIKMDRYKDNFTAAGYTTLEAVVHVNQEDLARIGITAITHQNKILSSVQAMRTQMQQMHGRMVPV
Receptor tyrosine-protein kinase erbB-2 (Homo sapiens), sequence (P04626 whole entry): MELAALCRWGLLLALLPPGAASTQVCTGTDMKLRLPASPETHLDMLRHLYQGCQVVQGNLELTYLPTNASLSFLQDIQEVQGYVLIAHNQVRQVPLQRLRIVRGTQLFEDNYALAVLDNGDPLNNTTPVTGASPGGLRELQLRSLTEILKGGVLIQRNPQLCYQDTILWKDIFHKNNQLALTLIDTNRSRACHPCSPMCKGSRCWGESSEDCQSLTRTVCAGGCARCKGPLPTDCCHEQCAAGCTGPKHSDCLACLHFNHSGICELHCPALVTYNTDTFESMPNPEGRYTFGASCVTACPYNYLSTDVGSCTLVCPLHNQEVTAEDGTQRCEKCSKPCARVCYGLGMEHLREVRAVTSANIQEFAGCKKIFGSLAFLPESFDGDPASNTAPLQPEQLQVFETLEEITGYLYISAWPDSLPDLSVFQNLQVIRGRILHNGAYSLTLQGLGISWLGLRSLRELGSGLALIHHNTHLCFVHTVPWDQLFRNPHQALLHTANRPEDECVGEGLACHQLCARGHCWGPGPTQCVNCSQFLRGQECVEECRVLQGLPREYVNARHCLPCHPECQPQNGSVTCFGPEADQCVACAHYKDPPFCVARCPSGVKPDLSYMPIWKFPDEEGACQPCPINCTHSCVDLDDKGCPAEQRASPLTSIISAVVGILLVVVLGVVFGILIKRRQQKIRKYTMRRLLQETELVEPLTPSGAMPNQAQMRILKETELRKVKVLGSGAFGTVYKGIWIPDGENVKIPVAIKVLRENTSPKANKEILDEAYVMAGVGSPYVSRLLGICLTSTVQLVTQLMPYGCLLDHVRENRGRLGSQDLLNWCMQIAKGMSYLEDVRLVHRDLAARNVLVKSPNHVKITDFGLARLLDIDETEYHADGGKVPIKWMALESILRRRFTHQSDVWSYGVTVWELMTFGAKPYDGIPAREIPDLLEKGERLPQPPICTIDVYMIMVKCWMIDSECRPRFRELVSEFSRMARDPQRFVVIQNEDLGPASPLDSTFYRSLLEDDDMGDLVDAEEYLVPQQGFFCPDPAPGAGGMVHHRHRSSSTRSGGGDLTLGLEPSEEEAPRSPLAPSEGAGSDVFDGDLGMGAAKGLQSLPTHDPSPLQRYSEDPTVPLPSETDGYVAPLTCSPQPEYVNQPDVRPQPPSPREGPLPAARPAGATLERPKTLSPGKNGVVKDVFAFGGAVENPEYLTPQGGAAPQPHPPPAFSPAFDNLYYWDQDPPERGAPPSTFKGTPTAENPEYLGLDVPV
Epidermal growth factor receptor (Homo sapiens), P00533 [T790M], sequence (P00533 whole entry T790M): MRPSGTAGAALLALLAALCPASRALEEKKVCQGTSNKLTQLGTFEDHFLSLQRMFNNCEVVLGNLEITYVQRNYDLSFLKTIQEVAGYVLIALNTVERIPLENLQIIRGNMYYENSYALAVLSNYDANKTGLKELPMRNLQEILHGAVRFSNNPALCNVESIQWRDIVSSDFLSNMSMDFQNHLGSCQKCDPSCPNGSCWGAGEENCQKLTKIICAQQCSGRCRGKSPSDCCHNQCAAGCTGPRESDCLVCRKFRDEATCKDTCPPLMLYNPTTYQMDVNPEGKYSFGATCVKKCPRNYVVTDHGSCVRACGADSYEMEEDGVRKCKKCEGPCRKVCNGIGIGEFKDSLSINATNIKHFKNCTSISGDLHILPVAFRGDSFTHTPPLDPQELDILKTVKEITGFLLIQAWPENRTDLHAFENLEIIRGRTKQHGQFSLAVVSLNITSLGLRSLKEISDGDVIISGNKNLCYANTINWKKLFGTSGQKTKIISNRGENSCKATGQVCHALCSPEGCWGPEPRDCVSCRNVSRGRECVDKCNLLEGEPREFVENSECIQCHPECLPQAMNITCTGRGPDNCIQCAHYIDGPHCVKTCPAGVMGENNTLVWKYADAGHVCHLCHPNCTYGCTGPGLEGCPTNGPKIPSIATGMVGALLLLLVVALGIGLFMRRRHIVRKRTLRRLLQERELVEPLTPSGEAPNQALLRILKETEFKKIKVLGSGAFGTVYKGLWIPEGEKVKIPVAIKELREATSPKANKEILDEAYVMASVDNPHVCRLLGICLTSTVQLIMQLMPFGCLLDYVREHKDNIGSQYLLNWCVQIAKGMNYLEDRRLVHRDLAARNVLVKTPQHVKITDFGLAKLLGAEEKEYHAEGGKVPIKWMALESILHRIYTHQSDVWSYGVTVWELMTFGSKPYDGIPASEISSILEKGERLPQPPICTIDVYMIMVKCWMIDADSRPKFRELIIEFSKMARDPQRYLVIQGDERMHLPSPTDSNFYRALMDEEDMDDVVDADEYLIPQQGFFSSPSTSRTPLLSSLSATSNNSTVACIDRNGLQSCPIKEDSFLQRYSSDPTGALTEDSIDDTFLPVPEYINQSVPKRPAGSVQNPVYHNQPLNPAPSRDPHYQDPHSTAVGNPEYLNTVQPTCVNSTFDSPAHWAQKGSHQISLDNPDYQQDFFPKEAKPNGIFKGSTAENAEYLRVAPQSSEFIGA
Receptor tyrosine-protein kinase erbB-4 (Homo sapiens), sequence (Q15303 whole entry): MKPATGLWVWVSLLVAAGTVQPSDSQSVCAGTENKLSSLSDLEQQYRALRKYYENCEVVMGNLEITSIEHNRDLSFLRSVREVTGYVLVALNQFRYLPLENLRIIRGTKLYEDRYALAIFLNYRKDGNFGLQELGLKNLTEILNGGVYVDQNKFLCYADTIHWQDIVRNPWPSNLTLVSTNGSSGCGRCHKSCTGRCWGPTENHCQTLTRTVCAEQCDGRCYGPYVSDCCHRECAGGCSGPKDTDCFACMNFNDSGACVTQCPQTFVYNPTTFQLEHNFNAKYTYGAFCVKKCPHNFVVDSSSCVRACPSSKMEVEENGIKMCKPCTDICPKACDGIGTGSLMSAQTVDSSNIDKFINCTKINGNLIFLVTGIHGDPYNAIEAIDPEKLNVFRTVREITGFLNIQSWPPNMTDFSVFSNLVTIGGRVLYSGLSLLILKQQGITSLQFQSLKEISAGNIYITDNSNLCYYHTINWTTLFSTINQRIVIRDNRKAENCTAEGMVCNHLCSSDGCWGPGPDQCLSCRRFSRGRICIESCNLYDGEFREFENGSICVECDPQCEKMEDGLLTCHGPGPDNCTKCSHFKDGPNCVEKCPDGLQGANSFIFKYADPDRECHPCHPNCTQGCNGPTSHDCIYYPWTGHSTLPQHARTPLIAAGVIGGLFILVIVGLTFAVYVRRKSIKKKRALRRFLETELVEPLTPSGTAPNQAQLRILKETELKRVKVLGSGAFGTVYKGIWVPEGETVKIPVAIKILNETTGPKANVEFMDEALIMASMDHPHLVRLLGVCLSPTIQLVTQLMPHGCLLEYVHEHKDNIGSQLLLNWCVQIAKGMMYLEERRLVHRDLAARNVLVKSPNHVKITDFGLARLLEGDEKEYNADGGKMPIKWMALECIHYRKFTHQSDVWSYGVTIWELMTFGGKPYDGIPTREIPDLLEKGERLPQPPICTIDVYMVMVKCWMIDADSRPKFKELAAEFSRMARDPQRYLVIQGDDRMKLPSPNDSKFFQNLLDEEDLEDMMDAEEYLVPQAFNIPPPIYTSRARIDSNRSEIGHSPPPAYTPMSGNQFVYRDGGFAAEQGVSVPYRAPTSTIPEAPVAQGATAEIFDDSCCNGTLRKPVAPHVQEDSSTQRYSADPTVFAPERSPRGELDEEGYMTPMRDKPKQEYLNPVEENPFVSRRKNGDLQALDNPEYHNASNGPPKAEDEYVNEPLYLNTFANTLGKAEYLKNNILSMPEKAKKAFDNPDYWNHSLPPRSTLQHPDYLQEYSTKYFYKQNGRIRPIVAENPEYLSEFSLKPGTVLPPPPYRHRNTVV

| Structure (SMILES) | inhibition [1] [%] | inhibition [2] [%] | inhibition [3] [%] | inhibition [4] | inhibition [5] | inhibition [6] | inhibition [7] | inhibition [8] | inhibition [9] | inhibition [10] | inhibition [11] | inhibition [12] | inhibition [13] | inhibition [14] | inhibition [15] | inhibition [16] | inhibition [17] | inhibition [18] | inhibition [19] | inhibition [20] |
| --- | --- | --- | --- | --- | --- | --- | --- | --- | --- | --- | --- | --- | --- | --- | --- | --- | --- | --- | --- | --- |
| COC(=O)Nc1nc2cc(Oc3ccc(NC(=O)Nc4ccccc4)cc3)ccc2[nH]1 | 2.64 | -2.44 | 2.14 | 2.42% | 3.37% | 4.93% | 1.33% | 8.86% | 11.2% | 5.01% | 4.12% | 3.87% | 1.72% | 0.78% | 0.42% | 3.5% | 3.12% | 7.18% | 7.92% | 2.73% |
| CN1CCN(Cc2ccc(-c3cc4ncnc(Nc5ccc(OCc6cccc(F)c6)c(Cl)c5)c4s3)o2)CC1 |  |  |  | -2.36% and 1.48% | -2.73% and 2.15% | 2.75% and 5.84% | 2.47% and 3.64% | 4.95% and 10.4% | 6.16% and 11.9% | 5.13% and 6.55% | 8.33% and 7.32% | 3.73% and 7.71% | 4.63% and 4.53% | 0.3% and 3.67% | 6.48% and 3.12% | 5.26% and 7.95% | 62.3% and 65% | 81.7% and 91.1% | 93% and 97.8% | 1.93% and 6.27% |
| COc1cc(N2CCN(C(C)C)CC2)ccc1Nc1nc(Nc2cccc3ncccc23)c2cc[nH]c2n1 | 10.3 | 1.03 | 35.2 | -1.62% | -2.47% | 0.15% | 3.49% | 0.21% | 0.38% | 5.06% | 2.09% | 1.16% | 0.4% | 0.17% | 0.88% | -0.99% | 2.24% | -0.3% | 5.51% | 7.7% |
| COc1cc(Nc2ncc(-c3ccccc3)o2)cc(OC)c1 | 1.99 | 0.93 | 0.21 | 2.21% | 2.39% | 3.02% | 8.57% | 8.98% | 13.7% | 8.98% | 11.5% | 3.34% | 3.15% | 1.28% | 4.64% | 2.1% | 3.72% | 9.38% | 14.6% | 0.58% |
